Source: PubChem (National Center for Advancing Translational Sciences (NCATS))
HCV inhibitor: blocks hepatitis C virus; Huh7.5.1 HCVcc-Cre infection, luciferase reporter, 44 h; Potency, µM (highest dose often 41.8 µM), for the others: at the highest dose activity change, negative = inhibition, hits mostly inhibitors; 340,000 compounds, 3.4% hits; AID 651820; active means well fitted inhibition curve with a large enough effect; inconclusive means small, poorly fitted or top-dose-only effect, or another doubt; inactive means no such curve, though single readings can be large or run the other way; further: potency means the concentration at half of the fitted maximal effect
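Whole-lifecycle infectious HCVcc-Cre system; cells 1,000/well, compound then virus (~0.5 moi) added 4 h after plating, 44 h culture. Luciferase read 15 sec following 15 min substrate incubation, room temp.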
MARV entry inh: blocks Marburg virus binding to or entry into cells; Marburg virus pseudotyped entry inhibition, cell reporter; Potency, µM (series often up to 37.8 µM), inactives show at the highest dose activity change, negative = inhibition, usual class: inhibitors; 300,000 compounds, 1.8% hits; calls by dose curve; tested in HEK293 cells; further: potency means the concentration at half of the fitted maximal effect
HCMV antiviral: human cytomegalovirus inhibition | HFF cells, HCMV-luciferase reporter, 72 h; hits give low values | activity change, negative = inhibition, % at 57.5 µM | 410,000 compounds, 4.5% hits | AID 1259415; in the data active means activity change below about -60%; inconclusive means no clear call, values can overlap the other calls; inactive means above about -39%
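Two compound doses tested in HFFs infected with HCMV-luciferase, MOI 1 PFU/cell, 72 h at 37C. Lysate luminescence read with OneGlo; data normalized against buffer-only and 10uM Salinomycin inhibitor controls.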
Lassa entry inh: inhibitors of Lassa virus binding or cell entry | Lassa virus pseudotype entry inhibition, cell reporter | Potency, µM (highest dose often 37.9 µM), for the others: at the top dose activity change, negative = inhibition, hits mostly inhibitors | 300,000 compounds, 1.2% hits | AID 540256; calls by dose curve; tested in HEK293 cells; further: potency means the concentration at half of the fitted maximal effect; nearly all actives have a fitted effect of over 50% in size
FMDV inh: blocks foot and mouth disease virus | 410,000 compounds, 1.2% hits | Potency, µM (highest dose often 57.9 µM), for inactives: at the highest dose activity change, negative = inhibition, most hits filed as inhibitors | AID 1159524 | FMDV antiviral cell-based qHTS; calls by dose curve; tested in HEK293T cells; further: read-out not given here; potency means the concentration at half of the fitted maximal effect; nearly all actives have a fitted effect of over 45% in size
Starred values were filed as active, the others as inactive; ? = inconclusive; . = no result shown; [ ] = remark or other dose. Compounds with a hit are over-represented: about 7.9% of the library has one in this group of screens. On the % scale 0 is the no-effect control and ±100 the full control effect.

SMILES	HCV inhibitor	MARV entry inh	HCMV antiviral	Lassa entry inh	FMDV inh
CS(=O)(=O)Nc1ccc(C2=NN(C(=O)c3ccco3)C(c3cccc(F)c3)C2)cc1 (stereo not drawn)	?	11µM*	?	?	-14%
COc1ccccc1N/N=C/c1ccc2c(c1)OCO2	2%	-16%	-71*	20%	41%
O=C(CCS(=O)(=O)Cc1ccccc1)Nc1ncc([N+](=O)[O-])s1	?	?	-96*	8%[46.1 µM]	42%
CCC[C@H]1[C@@H](NS(=O)(=O)c2cccs2)CC[C@@]23CCCN2C(=O)CCC[C@@H]13	.	.	-5	.	.
CN(Cc1ccccc1O)CC1CCCN(CCc2ccc(Cl)cc2)C1 (stereo not drawn)	10µM*	.	6	.	-21%
CCOc1ccc(NC(=O)Cn2nc(-c3ccccc3Cl)n(CC)c2=S)cc1	?	?	-62*	-29%	?
COc1ccc(NC(=O)[C@@H](NC(=O)c2ccccc2)C(C)C)cc1S(=O)(=O)N1CCCCC1	-8%	0.11µM*	6	-2%	-5%
CC1=C(c2ccc(C(C)C)cc2)S(=O)(=O)N=C1N1CCN(C(=O)c2ccco2)CC1	-8%	9%[46.1 µM]	-21	-2%[46.1 µM]	?
COc1ccc(NC(=O)c2c(NC(=O)c3ccc(Br)cc3)sc3c2CCCC3)cc1	.	.	-63*	2%[46.1 µM]	?
Cc1ccc2c(=O)cc(C(=O)Nc3ccc(S(=O)(=O)N4CCCCCC4)cc3)oc2c1	.	1%[46.1 µM]	6	22%[46.1 µM]	-8%
COc1cccc(NC(=O)Cn2c(=O)n(Cc3ccc(F)cc3)c(=O)c3sc4ccccc4c32)c1	.	20%[46.1 µM]	?	1%[46.1 µM]	0%
COc1ccc2c(c1)C(=NO)c1cc(OC)ccc1-2	8.9µM*	-24%	?	14%	8%
O=C(Cn1cnc2c(nc3n2CCCCC3)c1=O)Nc1ccc(F)cc1	.	.	12	?	0%
COc1ccc(CNS(=O)(=O)c2ccc3c(c2)N(C(C)=O)CC(C)S3)cc1 (stereo not drawn)	?	?	-91*	?	?
COc1ccc(/C=N\NC(=O)c2ccccc2OC)cc1COc1ccccc1C	?	?	-1	6%[46.1 µM]	-13%
COc1ccc2[nH]c(C)c(CCNC(=S)Nc3ccccc3C)c2c1	?	-17%	-38	?	12%
COC(=O)c1sccc1S(=O)(=O)N1CCN(c2ccc(C(C)=O)cc2)CC1	.	.	21	1%[46.1 µM]	25%
Cc1cc(O)c(C(=O)/C=C/c2ccccc2O)c(=O)o1	5%	.	-9	.	?
O=C1/C(=C/c2cccc(Br)c2)SC(=S)N1CCC(=O)N(CCO)c1ccccc1	-17%	.	-104*	.	-3%
CCS(=O)(=O)c1ncc(Cl)c(C(=O)N(Cc2ccccc2)c2ccc(OC)cc2)n1	.	?	-99*	?	11µM*
Cc1ccccc1NC(=O)c1cccc(S(C)(=O)=O)c1	15%	12%[46.1 µM]	-102*	6%[46.1 µM]	7%
O=C(Cc1ccc(Cl)cc1)NC1CC1	20%	3%[46.1 µM]	6	-1%[46.1 µM]	-6%
O=S(=O)(NCc1ccccc1)c1ccc(S(=O)(=O)N(Cc2ccccn2)Cc2ccco2)cc1	-12%	12%	51	-9%	.
CC(OC(=O)c1ccco1)C(=O)Nc1nc(-c2ccccc2)cs1 (stereo not drawn)	?	11µM*	57	10µM*	-10%
CC1CCN(c2ccc(-c3cccc(NS(=O)(=O)c4ccc(Cl)s4)c3)nn2)CC1	.	.	97	-23%[46.1 µM]	3%
SMILES	HCV inhibitor	MARV entry inh	HCMV antiviral	Lassa entry inh	FMDV inh
COc1ccc(CNC(=O)c2ccc3nc(CCc4ccccc4)oc3c2)cc1OC	.	.	-22	-30%[46.1 µM]	?
CC(Oc1ccc(Cl)cc1Cl)C(=O)NNC(=O)c1cccnc1 (stereo not drawn)	14%	.	-21	.	0%
O=C(Cn1ccccc1=S)c1ccc(Cl)c(Cl)c1	-7%	5%[46.1 µM]	?	-2%	-18%
COc1ccc(-c2cn3c(n2)sc2cc(C(=O)NC(C)C45CC6CC(CC(C6)C4)C5)ccc23)cc1 (stereo not drawn)	.	.	.	24%[46.1 µM]	30%
COc1ccccc1NC(=O)CN1CCN(CC(=O)Nc2ccc(OCc3ccccc3)cc2)CC1	6%	?	?	11µM*	?
Cc1cc(C)nc(/N=c2/ssnc2Cl)c1	-8%	-21%	-29	6%	28µM*
Cc1cccc(-c2ccc(NC(=O)C3CCN(CC4CC4)CC3)cc2)c1	10µM*	?	-11	-10%[46.1 µM]	-23%
COc1ccc(CN(CCC(c2ccccc2)c2ccc(OC(C)C)cc2)C(=O)CCl)cc1OC (stereo not drawn)	?	?	-100*	?	4.5µM*
C/C(=N\NC(N)=S)C1C2C3CC4C5CC(C42)C1C53 (stereo not drawn)	?	?	-62*	-10%[46.1 µM]	-8%
COc1cc(NC(=O)c2cc(S(=O)(=O)N3CCC(C)CC3)cn2C)cc(OC)c1OC	.	.	-102*	1%[46.1 µM]	29%
O=C(CS(=O)(=O)Cc1ccccc1)Nc1ccc(Cl)cn1	5%	1%	-23	8%	37%
COc1ccc(NC(=O)c2c(NC(=O)CNCC(C)C)sc3c2CCC3)c(OC)c1	10µM*	?	-4	?	-30%
COc1cccc(C2=NC(C)(CC(=O)NCc3cccc(O)c3)ON2C)c1 (stereo not drawn)	.	.	1	.	.
COC(=O)C1=C(C)N(c2ccc(Cl)cc2)/C(=C/c2ccc(O)cc2)C1=O	?	?	-20	-20%	25µM*
C#CCOc1ccccc1/C=N/NC(=O)c1ccccc1OCc1ccccc1	?	.	?	.	18µM*
COc1cccc(N2CCN(C(=O)c3ccc(CS(=O)c4ccccc4C)o3)CC2)c1 (stereo not drawn)	18%	-45%[46.1 µM]	-39	?	-28%
Cc1ccc(N2C(=O)CS/C2=C(\C(Cl)=C(Cl)Cl)[N+](=O)[O-])cc1	-18%	-10%	-32	11%	.
CCOC(=O)c1c(C)oc2nc(C)nc(Nc3cc(C)cc(C)c3)c12	.	.	5	?	-13%
O=C(O)CCc1ccc(-c2cccs2)n1CC1CCCO1 (stereo not drawn)	-2%	10%	-24	-9%	15%
CCOC(=O)c1ccc2ncc3c(-c4ccccc4)nn(-c4ccc(F)c(Cl)c4)c3c2c1	.	5%[46.1 µM]	1	-3%[46.1 µM]	-19%
O=[N+]([O-])c1ccc(N/N=C2\CC3CC=CC23)cc1 (stereo not drawn)	22µM*	.	-13	.	40%
CCOC(=O)C1CCN(C(=O)C(C)N(c2ccc(Oc3ccccc3)cc2)S(C)(=O)=O)CC1 (stereo not drawn)	10µM*	.	5	.	?
Cc1ccc(NC(=O)C(=O)NN=C2CCCC2)cc1C	13%	?	-104*	-4%	71%
CC(C)CNC(=O)C1=CC(c2ccc3c(c2)OCO3)=NS(=O)(=O)N1C	.	1%[46.1 µM]	-3	-16%[46.1 µM]	20%
